Test results reported in the supplement of paper PMC6555819.

Experiments:
Assay in all cases: PBM binding z-score (relative to random genomic background probes); higher = stronger binding; sequences stand for … in GC…GCGATTGACAGCGTAGAATGAAGG
[1] = system: RARb homodimer (NR concentration 270 nM)
How it was run: (§1)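 Scanned fluorescence from custom Agilent 4×180K protein-binding microarrays was regression-normalized. Binding z-scores use random background probes as reference. Ligand-free nuclear receptor dimers were incubated on the arrays for 1 h and detected with antibodies against each partner (one per run).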

[2] = system: RARg:RXRa (NR concentration 270 nM, RXRa partner concentration 90 nM)
How it was run: as §1

[3] = system: RARg homodimer (NR concentration 270 nM)
How it was run: as §1

[4] = system: RXRa DBDmut IVT, anti-RXR (DBD mutation: RXRa K156A/R161A, NR concentration 90 nM)
How it was run: as §1

[5] = system: RXRa homodimer (NR concentration 180 nM)
How it was run: as §1

[6] = system: THRa:RXRa (NR concentration 90 nM, RXRa partner concentration 90 nM)
How it was run: as §1

[7] = system: THRa homodimer (NR concentration 90 nM)
How it was run: as §1

[8] = system: VDR homodimer (NR concentration 270 nM)
How it was run: as §1

Sequence | PBM binding z-score [1] | PBM binding z-score [2] | PBM binding z-score [3] | PBM binding z-score [4] | PBM binding z-score [5] | PBM binding z-score [6] | PBM binding z-score [7] | PBM binding z-score [8]
CGAACTAGGTCATTGACAAGACAGTGAATAGTAA | 2.2 | 3.71 | 4.21 | 1.81 | 2.68 | 2.3 | 0.53 | 0.774
ACTTACGGGTCAACGAGGTTAAAGCACGCGTATA | 3.82 | 5.73 | 5.18 | 2.51 | 6.72 | 4.25 | 1.17 | 3.67
ACTATTAGTTGACTTAGGGCAAGCGATACGACGC | 0.617 | 0.671 | 0.684 | 0.657 | 0.682 | 0.91 | -0.0225 | 0.0582
CCAGACAGGTAAAAGGTAACTCAGTCTGGTACGC | 0.19 | 0.33 | 0.29 | -0.178 | 1.09 | 0.372 | -0.238 | 0.202
CGAACTAGGTCATCTAGGACAGTGAATACATTGA | 2.74 | 4.13 | 4.96 | 2.2 | 2.99 | 3.3 | 1.49 | 1.48
GCTGCTAGGTCAACTGATGGTCAGCAAAAGCTCG | 3.66 | 5.17 | 5.41 | 1.5 | 2.99 | 2.91 | 0.775 | 0.254
CGAACGAGGGCATGGGTTGATAGCAAATGCCGAT | 1.27 | 1.31 | 1.55 | 1.93 | 1.26 | 1.52 | 0.384 | 1.72
TCTGCTAGGTCAACGATGATCAGCTAATCTGCTA | 2.72 | 3.81 | 4.38 | 1.04 | 2.78 | 2.64 | 0.449 | -0.153
TATACAGGGTCAAAGTCCAGAGTACGAATGTCGA | 3.51 | 5.73 | 4.9 | 3.86 | 6.73 | 3.65 | 1.15 | 4.02
CGTCCAAGTTCAGCAGGTCAGTGAAAGCGACGTG | 3.8 | 3.81 | 3.65 | 3.67 | 2.52 | 1.96 | 0.713 | 3.65
GCTGCTAGGTCAACTTATGGTCAGCTAAAGCTCG | 3.76 | 5.26 | 5.44 | 1.75 | 3.1 | 3.33 | 1.45 | 0.364
TCTTGTAGATCAGCAGGTTAAGGAAGCTGGCCAA | 0.142 | 0.132 | -0.17 | 0.474 | 0.329 | 0.266 | -0.666 | -0.598
TCATATAGGTAAAGGGTGAAAGTCGGTGTGGTAA | 1.59 | 1.09 | 0.514 | 1.84 | 2.24 | 1.19 | 0.771 | 0.649
TCAATGAGGTTAAAGATCAGGGAACGTGGCGTCG | 0.614 | 2.41 | 1.32 | 1.88 | 4.18 | 2.42 | 0.288 | 0.855
ATCTCTAGGAAACAAGTTCAGTGAAAGAGAGGAC | 1.32 | 1 | 0.918 | 0.688 | 0.725 | 0.835 | 0.164 | 2.27
AGTCAAAGTTCATCTAGGTAACGTAGGATATGCT | 4.05 | 5.54 | 6.32 | 4.71 | 4.86 | 3.08 | 0.358 | 5.15
GATACAGGGTCAGCTAGAGGACAGAGTATGGAAA | 3.71 | 6.86 | 4.97 | 1.16 | 4.03 | 3.79 | 1.05 | 0.873
CCTACTGGGCCATTCATAGGTCATTGATCATATG | 2.77 | 2.41 | 1.78 | 0.112 | 1.56 | 1.6 | 0.0409 | 0.415
CCTTACGGGTCACGAGGTTATGGCACGACGAGCG | 3.8 | 6.05 | 5.55 | 1.3 | 6.91 | 3.72 | 1.19 | 1.71

Sequence | PBM binding z-score [1] | PBM binding z-score [2] | PBM binding z-score [3] | PBM binding z-score [4] | PBM binding z-score [5] | PBM binding z-score [6] | PBM binding z-score [7] | PBM binding z-score [8]
CTCGAGAGGTCGTGCTCAGGTGAGTATACCAAAC | 2.12 | 4.24 | 2.53 | 2.74 | 3.82 | 4.08 | 1.06 | 1.49
ATCGCAAGGTCGACGAGGTGAGTATACACCGTTT | 1.72 | 2.58 | 2.37 | 1.32 | 2.26 | 3.41 | 1.26 | 1.21
AGAATGAGGTTATTAAGATCAGGGTATTGCGGTC | 0.948 | 1.09 | 0.753 | 1.79 | 1.62 | 2.17 | 0.854 | 1.29
AGAATGAGGTTAAGATCCGGGAAACAGAATACAT | 0.774 | 2.06 | 1.4 | 0.76 | 2.46 | 2.37 | 0.603 | 0.257
TAGCCTAGGTCAGATGGGGCCAGTATACGCTATA | 2.71 | 2.98 | 3.65 | -0.279 | 1.62 | 4.6 | 0.386 | 0.0236
CGAACTGGGTCAGAACAGGACAGTGAAGGATGAT | 1.53 | 1.84 | 2.27 | 0.00591 | 1.26 | 3.55 | -0.0909 | 0.0814
CTCGTAAGGTCGTGCTCAGGTGAGTATACCAAAC | 2.05 | 3.84 | 2.77 | 2.39 | 2.68 | 4.18 | 2.99 | 1.5
CCTAGCAGGCCAATCTGGGTCACCCAAGGCTTGA | 2.55 | 1.34 | 1.38 | -0.396 | 1.07 | 3.92 | 0.793 | -0.51
CCTACTGCGCCAAGGTCATTGATCAGTCAAAGCA | 3.46 | 3.72 | 2.98 | 2.48 | 3.42 | 3.54 | 3.12 | 4.13
CTCGAAAGGTCGTGCTCAGGTAAGTATACCAAAC | 2.92 | 4.8 | 4.35 | 2.12 | 5.15 | 3.62 | 0.655 | 1.17
TGTTGTAGATCAAGCAGGTTAAGAAAGCCTGAGT | 0.0369 | -0.0637 | 0.062 | -1.02 | -0.024 | 0.0864 | -0.545 | -0.058
GTGACTGGGGCAAAGCAGGTTACCATAAGGTTGG | 1.55 | 1.43 | 1.19 | -0.205 | 0.875 | 3.35 | 0.631 | 0.275
ATATGTAGCTTATCGGGTCATTCAGTTTGCGCAT | 2.24 | 1.85 | 1.35 | 1.26 | 2.35 | 3.03 | 2.6 | 3.7
TCTGCTAGGTCAGTTGGTCAGTTAACGAGCTGCC | 2.57 | 2.69 | 3.81 | 0.618 | 0.575 | 1.34 | 0.247 | -0.347
GCTAGTTGGTCAGTAAAAGGTCAGACACCGGTCG | 4.8 | 4.68 | 4.27 | 0.252 | 3.55 | 2.64 | 0.737 | 0.607
CGTCCAAGGTCAAGGACAGTGAAAGAGACTCGAA | 3.94 | 6.19 | 6.78 | 3.26 | 5.3 | 3.74 | 2.83 | 2.03
TCAGACAGGTGAAGGCAACTCAGGTACGCAGTCG | 0.466 | 0.17 | 0.317 | 0.993 | 0.955 | 0.99 | -0.0896 | -0.101
CTCGAAAGGTCGGTTGATGTGAGTATACGGATAA | 1.8 | 2.39 | 2.37 | 0.767 | 1.96 | 2.01 | -0.0197 | 0.986
ACAGACAGGTCAGTGAAGGTAACTCAGCTGGACG | 2.48 | 3.33 | 4.21 | 0.616 | 2.23 | 3.86 | -0.151 | -0.256

Sequence | PBM binding z-score [1] | PBM binding z-score [2] | PBM binding z-score [3] | PBM binding z-score [4] | PBM binding z-score [5] | PBM binding z-score [6] | PBM binding z-score [7] | PBM binding z-score [8]
AGTAAAAGTTCAGGACGAGGTAACGTAAAGCACG | 2.91 | 4.29 | 4.25 | 2.76 | 2.3 | 3.78 | 2.01 | 1.89
ACTATTAGTTGAGACGAGGGCATCCGATAGGTTG | 0.79 | 0.519 | 0.799 | 0.829 | 0.473 | 2.29 | 0.321 | 1.38
CGAACTAGGTCATCCATGACAGTGAATACATTGA | 2.92 | 4 | 4.72 | 2.04 | 2.97 | 2.84 | 0.683 | 1.17
TCTAGTAGATCAACAGGAGGTTAAGAAAGATCGA | 0.413 | 0.662 | 0.244 | 0.766 | 0.901 | 0.727 | -0.505 | 0.097
TCGTGTAGATCAACAGGAGGTTAAGAAAGATCGA | 0.472 | 0.729 | 0.231 | -0.0769 | 0.672 | 0.819 | -0.773 | -0.463
CGAGCTAGGTCAAGGACAGTGAATCTCCGCACGC | 2.95 | 3.8 | 4.67 | 1.27 | 2.28 | 3.02 | 1.62 | -0.0669
TCTTGTAGATCAATAGAGGTTGAGAAAGTGCGCT | -0.259 | 0.00331 | -0.196 | 0.738 | 0.307 | 0.629 | -0.723 | -0.179
ATACCAAGTTGATCGTGAGGTCGTTGATACTAAC | 1.39 | 1.26 | 0.677 | 1.34 | 1.08 | 2.75 | 2.33 | 3.08
CCAGACAGCTGAAAGGTAACTCAGTCTGGTACGC | -0.175 | -0.0986 | -0.184 | 0.0606 | 0.212 | 0.0566 | -0.51 | -0.0523
CCTAGCAGGCCAGGGTCACTGAAGCATTTCGCTT | 2.95 | 3.32 | 2.91 | 0.172 | 3.86 | 3.07 | 1.02 | 1.19
AGAACGAGGGCACGGTGAGTTGATAGCAGAGTAG | 1.6 | 2.2 | 2.31 | 1.82 | 1.53 | 2.18 | 0.165 | 2.1
CTCAAAAGGTCGTGCTCAGGTGAGTATACCAAAC | 2.79 | 5.29 | 3.99 | 2.02 | 4.73 | 4.13 | 1.02 | 0.794
TCATATAGGTAAATGCTAGGTAAAAGTCCGATCT | 0.193 | 0.567 | 0.36 | 1.76 | 0.806 | 0.9 | 0.258 | 0.409
AATACAGGGTCACTAGGCGAGAGTAGGTACGAAT | 3.24 | 5.21 | 5.18 | 2.87 | 5.73 | 3.48 | 1.41 | 2.82
TGATATAGGTAAACAGGTGAAAGTCCGTAAGTTA | 0.629 | 0.44 | 0.407 | -0.121 | 0.613 | 0.68 | 0.366 | 0.301
ATCGATAGGTCGACGAGGTGAGTATACACCGTTT | 0.959 | 1.8 | 1.82 | 0.0347 | 1.67 | 2.59 | 0.488 | 0.231
CCGACCGGGGCAAAGGTTACCATACTCAGTACGA | 2.34 | 3.83 | 2.02 | 0.0663 | 4.51 | 2.47 | 0.202 | 0.185
TCAAATAGGTAAAGGTGAAAGTCGAACGATATGA | 1.73 | 1.78 | 1.49 | 1.55 | 2.33 | 1.32 | -0.328 | 0.351
